In PubChem BioAssay (NCATS):
Inconclusive results are not listed. Where a call stands in place of a potency, no number is given. Calls of active or inactive are those of the source. The call rests on the fitted dose curve; in most records, active means well fitted curve in the direction sought with a large enough effect; inconclusive means small, poorly fitted or top-dose-only effect, or another doubt; inactive means no such curve, though single readings can be large; an effect the other way counts as inactive or inconclusive.

Tests used:
[1] = tested on: Zika virus NS2B-NS3 protease (unlinked); test: Optimization of GU AMC qHTS for Zika virus inhibitors: Unlinked NS2B-NS3 protease assay (AID 1347151); further: nearly all actives have a fitted effect of over 80% in size; further: potency means the concentration at half of the fitted maximal effect
How it was run: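 In this qHTS, compounds acted on 25 nM unlinked Zika NS2B–NS3 in pH 8.0 Tris/Tween buffer. Cleavage of an AMC peptide ran 15 min at room temperature, to about 20% conversion.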

[2] = target: Lysine-specific demethylase 5B (Homo sapiens) (UniProt Q9UGL1); test: Optimization screen for KDM5B Histone Demethylases FDH coupled qHTS against the LOPAC library (AID 1347166)
How it was run: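 KDM5BDeltaAP (200nM final) preincubated 10 min with compound, then 12.5uM H3K4Me3, 25uM a-ketoglutarate, ascorbate, Fe(II), NAD+ and FDH added; 50mM HEPES pH 7.5, 0.01% Tween-20. NADH fluorescence (340/450 nm) change over 30 min, room temperature.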

[3] = tested on: Zika virus NS2B-NS3 protease (linked construct); test: Confirmatory screen NINDS AMC qHTS for Zika virus inhibitors (AID 1347152);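 further: AMC fluorescence gain from cleaved Bz-Nle-KRR-AMC substrate over 15 min; top concentration of the series differs between compounds; nearly all actives have a fitted effect of over 70% in size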
How it was run: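 Concentration-response confirmation used the NINDS linked protease (NS2B hydrophilic domain joined to NS3 protease domain), 1 nM, with a 15-min compound preincubation. Substrate, Nle-KRR-AMC at 10 microM, was read by UV fluorescence before and after 15 min.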

[4] = tested on: Zika virus NS2B-NS3 protease (unlinked complex); test: Confirmatory screen GU AMC qHTS for Zika virus inhibitors (AID 1347153); further: nearly all actives have a fitted effect of over 70% in size
How it was run: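 Noncovalent NS2B hydrophilic domain/NS3 protease complex (25 nM) in 10 mM Tris-HCl pH 8.0, 0.01% Tween 20 was preincubated 15 min at room temperature with compounds. Then 10 µM AMC substrate (Km 18.3 µM) was added; fluorescence was read over 15 min and fitted to a 4-parameter Hill equation.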

[5] = Confirmatory screen NINDS Rhodamine qHTS for Zika virus inhibitors (AID 1347161); further: nearly all actives have a fitted effect of over 60% in size; further: potency means the concentration at half of the fitted maximal effect
How it was run: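 Single-chain NS2B-NS3 protease, 25 nM, pH 8.0; compounds preincubated 15 min. Activity: Rhodamine110 release from 1.5 microM substrate over 15 min, room temperature, data fitted to 4-parameter Hill.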

[6] = Vero cells viability qHTS for Zika virus inhibitors (AID 1347167); further: potency means the concentration at half of the fitted maximal effect
How it was run: (§1)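 Cells seeded at 2.5 x 10^5 cells/mL in DMEM with 4% FBS and attached overnight at 37 degrees C, then exposed to compound for 24 to 48 hours. Viability read as ATP content by CellTiter Glo luminescence.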

[7] = HepG2 cells viability qHTS for Zika virus inhibitors (AID 1347168); further: potency means the concentration at half of the fitted maximal effect
How it was run: as §1

[8] = tested on: Zika virus NS2B-NS3 protease; test: Primary screen GU AMC qHTS for Zika virus inhibitors (AID 1347154); further: nearly all actives have a fitted effect of over 70% in size
How it was run: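 Unlinked Zika NS2B hydrophilic domain–NS3 protease complex at 25 nM in 10 mM Tris-HCl pH 8.0, 0.01% Tween 20, with an AMC peptide substrate. Fluorescence change (340/450 nm) over 15 min at room temperature, normalized to controls, fitted to 4-parameter Hill.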

[9] = tested on: Zika virus NS2B-NS3 protease (linked construct); test: Primary screen NINDS Rhodamine qHTS for Zika virus inhibitors (AID 1347160); conditions: outcome: dose series up to 57.1 µM; further: nearly all actives have a fitted effect of over 55% in size
How it was run: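 Purified linked NS2B-NS3 protease (NS2B hydrophilic domain joined to NS3 protease by flexible linker), 25 nM in 10 mM Tris-HCl pH 8.0, 0.01% Tween 20. Compounds titrated, 15 min preincubation at room temperature; 1.5 microM Rhodamine110 substrate, FITC fluorescence change over 15 min.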

[10] = Tertiary RLuc qRT-PCR qHTS assay for Zika virus inhibitors (AID 1347169); further: nearly all actives have a fitted effect of over 55% in size; further: potency means the concentration at half of the fitted maximal effect
How it was run: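 Inhibition of ZIKV-RLuc replication in Vero cells, read as Renilla luminescence 1-1.5 hrs after live-cell substrate addition, following 48-72 hrs infection at MOI 1-2 in presence of compound.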

[11] = Confirmatory screen GU Rhodamine qHTS for Zika virus inhibitors qHTS (AID 1347157); conditions: purified enzyme assay, Rhodamine110 substrate fluorescence, 15 min; further: potency means the concentration at half of the fitted maximal effect; nearly all actives have a fitted effect of over 70% in size
How it was run: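 Noncovalent NS2B hydrophilic domain/NS3 protease complex (25 nM final) in 10 mM Tris-HCl pH 8.0, 0.01% Tween 20, preincubated 15 min with compounds (up to 114 microM), then 1.5 microM Rhodamine110 substrate. Fluorescence change over 15 min fitted to 4-parameter Hill.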

[12] = tested on: Zika virus NS2B-NS3 protease (linked); test: 384 well plate NINDS AMC confirmatory qHTS for Zika virus inhibitors (AID 1347163);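 further: fluorescence of AMC released from Ac-VKTGKR-AMC peptide cleaved by the protease; top concentration of the series differs between compounds; nearly all actives have a fitted effect of over 50% in size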
How it was run: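 Linked NS2B-NS3 protease (final 5 nM, 30 nM or 60 nM) was preincubated with compounds (final up to 1 mM) for ~15 minutes. Ac-VKTGKR-AMC substrate (final 30 microM) then reacted for 25 minutes at room temperature in the dark. Fluorescence (ex 355/em 460 nm) was normalized to no-enzyme and no-inhibitor controls.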

[13] = tested on: Zika virus NS2B-NS3 protease (linked construct); test: 384 well plate NINDS Rhodamine confirmatory qHTS for Zika virus inhibitors (AID 1347164); further: potency means the concentration at half of the fitted maximal effect; nearly all actives have a fitted effect of over 65% in size
How it was run: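 Cleavage of Ac-LKRR-Rhodamine 110 (10 microM final) by linked protease (final 5, 30 or 60 nM) was followed as fluorescence at 485/538 nm after 25 min, room temperature, dark. Compounds preincubated ~15 min.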

[14] = OV-KATE Cancer Cell Toxicity qHTS against the NCATS CANVASS Library (AID 1347345)
How it was run: (§2)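 In this cytotoxicity screen, 1000 cells per well rested 4 hours, then received compound (11 concentrations) for a 72-hour incubation; an ATP-dependent luminescent signal (CellTiter-Glo) was the endpoint.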

[15] = HPAF-II Cancer Cell Toxicity qHTS against the NCATS CANVASS Library (AID 1347346); further: nearly all actives have a fitted effect of over 55% in size
How it was run: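 HPAF-II cells at 1000 cells/well were treated with an 11-point concentration series for 72 hours at 37 degrees C. Viability read by CellTiter-Glo luminescence.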

[16] = UWB1.289 Cancer Cell Toxicity qHTS against the NCATS CANVASS Library (AID 1347347); further: nearly all actives have a fitted effect of over 60% in size
How it was run: as §2

[17] = OV-SAHO Cancer Cell Toxicity qHTS against the NCATS CANVASS Library (AID 1347348); further: nearly all actives have a fitted effect of over 55% in size
How it was run: as §2

[18] = Panc-1005 Cancer Cell Toxicity qHTS against the NCATS CANVASS Library (AID 1347349); further: nearly all actives have a fitted effect of over 60% in size
How it was run: as §2

[19] = SW1088 Cancer Cell Toxicity qHTS against the NCATS CANVASS Library (AID 1347350); conditions: SW1088 viability, CellTiter-Glo luminescence, 72 h; at 38.3 µM (top of the series); further: nearly all actives have a fitted effect of over 75% in size
How it was run: as §2

[20] = ZIKV-mCherry secondary qHTS for Zika virus inhibitors (AID 1347158); further: top concentration of the series differs between compounds
How it was run: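 Vero cells (5,000/well) were given compound, then infected with ZIKV-mCherry at MOI 1 for 48–72 h at 37 °C. After PFA fixation and Hoechst staining, imaging gave percent mCherry-positive cells. The positivity threshold was RFU above 450, 3 SD over negative controls.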

Sequence of Lysine-specific demethylase 5B (Homo sapiens) (Q9UGL1 whole entry, looked up): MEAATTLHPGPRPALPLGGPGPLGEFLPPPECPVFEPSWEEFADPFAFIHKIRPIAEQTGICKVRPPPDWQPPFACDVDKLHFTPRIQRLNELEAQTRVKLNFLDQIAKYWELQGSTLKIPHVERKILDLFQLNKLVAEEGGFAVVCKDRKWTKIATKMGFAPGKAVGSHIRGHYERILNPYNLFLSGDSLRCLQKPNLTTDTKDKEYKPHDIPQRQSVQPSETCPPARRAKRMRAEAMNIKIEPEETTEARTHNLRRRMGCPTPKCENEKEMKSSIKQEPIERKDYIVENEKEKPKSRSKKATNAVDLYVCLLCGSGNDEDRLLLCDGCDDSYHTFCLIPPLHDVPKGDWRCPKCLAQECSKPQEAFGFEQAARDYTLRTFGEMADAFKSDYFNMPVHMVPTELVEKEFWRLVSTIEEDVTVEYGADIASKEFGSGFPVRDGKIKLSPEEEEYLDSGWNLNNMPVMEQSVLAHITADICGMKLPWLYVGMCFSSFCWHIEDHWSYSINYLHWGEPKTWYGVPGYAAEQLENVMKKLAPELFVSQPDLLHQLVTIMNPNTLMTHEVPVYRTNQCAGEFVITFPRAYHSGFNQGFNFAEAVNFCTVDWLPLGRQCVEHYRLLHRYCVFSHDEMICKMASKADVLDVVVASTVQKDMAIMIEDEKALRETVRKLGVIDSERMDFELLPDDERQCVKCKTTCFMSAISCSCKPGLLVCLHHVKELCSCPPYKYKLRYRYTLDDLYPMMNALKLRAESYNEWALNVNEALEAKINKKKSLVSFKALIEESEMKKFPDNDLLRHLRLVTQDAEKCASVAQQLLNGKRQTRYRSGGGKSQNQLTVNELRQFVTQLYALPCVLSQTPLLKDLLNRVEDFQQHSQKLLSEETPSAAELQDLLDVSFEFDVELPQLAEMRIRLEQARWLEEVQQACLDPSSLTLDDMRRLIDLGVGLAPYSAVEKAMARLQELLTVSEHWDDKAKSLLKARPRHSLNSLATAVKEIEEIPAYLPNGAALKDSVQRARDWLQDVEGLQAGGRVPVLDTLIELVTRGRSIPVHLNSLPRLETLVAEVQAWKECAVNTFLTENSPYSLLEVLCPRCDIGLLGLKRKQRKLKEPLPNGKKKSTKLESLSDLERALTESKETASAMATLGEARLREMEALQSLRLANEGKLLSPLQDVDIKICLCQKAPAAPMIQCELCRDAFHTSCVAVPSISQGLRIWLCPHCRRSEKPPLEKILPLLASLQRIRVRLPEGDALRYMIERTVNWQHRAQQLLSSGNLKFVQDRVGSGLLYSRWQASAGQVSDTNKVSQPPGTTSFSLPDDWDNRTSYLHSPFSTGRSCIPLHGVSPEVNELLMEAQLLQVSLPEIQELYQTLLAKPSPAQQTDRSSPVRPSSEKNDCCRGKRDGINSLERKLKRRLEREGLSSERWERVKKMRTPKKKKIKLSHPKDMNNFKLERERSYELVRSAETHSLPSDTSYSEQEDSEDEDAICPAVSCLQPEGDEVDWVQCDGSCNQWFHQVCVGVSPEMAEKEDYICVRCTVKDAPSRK

For `CC(=O)O[C@H]1C[C@@H]2CC[C@@H]3[C@H](CC[C@@]4(C)[C@H]3C[C@H]([N+]3(C)CCCCC3)[C@@H]4OC(C)=O)[C@@]2(C)C[C@@H]1[N+]1(C)CCCCC1`, the Potency [1] was “inactive” and the outcome [2] was “inactive”.
With `CC(C)C[C@H]1C(=O)N2CCC[C@H]2[C@]2(O)O[C@](NC(=O)[C@@H]3C=C4c5cccc6[nH]c(Br)c(c56)C[C@H]4N(C)C3)(C(C)C)C(=O)N12` the Potency [1] was 11.9 µM (active), the Potency [3] was “inactive” and the Potency [4] was “inactive”. For the same molecule, the Potency [5] was “inactive”, the Potency [6] was “inactive” and the Potency [7] was “inactive”.
For `Nc1cc(Cl)c(NC2=NCCN2)c(Cl)c1`, the Potency [1] was “inactive” and the outcome [2] was “inactive”.
In the case of `Nc1ccn([C@@H]2O[C@H](CO)[C@@H](O)C2(F)F)c(=O)n1`, the Potency [1] is reported as “inactive”, the Potency [8] is reported as “inactive” and the outcome [9] is reported as “inactive”. For the same molecule, the Potency [6] was “inactive”, the Potency [7] was “inactive” and the Potency [10] was 30.2 nM (active).
In the case of `CN1C2CCC1CC(OC(=O)c1c[nH]c3ccccc13)C2` (centres undefined), the Potency [1] is reported as “inactive” and the outcome [2] is reported as “inactive”.
With `CN(C)/N=N/c1nc[nH]c1C(N)=O` the Potency [8] was “inactive”.
For `CCCCOc1cc(C(=O)NCCN(CC)CC)c2ccccc2n1`, the Potency [8] was “inactive”.
With `Cc1cccc(C)c1NC(=O)CN1CCN(CCCC(c2ccc(F)cc2)c2ccc(F)cc2)CC1` the Potency [8] was “inactive”.
With `CCCCC(=O)O[C@]1(C(=O)CO)CC[C@H]2[C@@H]3CCC4=CC(=O)CC[C@]4(C)[C@H]3[C@@H](O)C[C@@]21C` the Potency [8] was “inactive”.
In the case of `Oc1ccc(Cl)c2cccnc12`, the Potency [8] is reported as “inactive”.
With `O=S1(=O)c2cccc3cccc(c23)N1CCCN1CCN(c2ccc(F)cc2)CC1` the Potency [8] was “inactive”.
In the case of `O=C(CCN1CCC(c2ccccc2)C1)c1ccc2c(c1)OCCO2` (centres undefined), the Potency [8] is reported as “inactive”.
In the case of `CCCCCCCCCCCCCCCC[N+](C)(C)CC`, the Potency [8] is reported as “inactive”.
In the case of `CCCOC(C(=O)OC1CCN(C)CC1)(c1ccccc1)c1ccccc1`, the Potency [8] is reported as “inactive”.
In the case of `CCC(C(=O)OCCN(CC)CC)c1ccccc1` (centres undefined), the Potency [8] is reported as “inactive”.
With `CC/C(=C(/CC)c1ccc(O)cc1)c1ccc(O)cc1` the Potency [8] was “inactive”.
With `CCOC(=O)OC(C)OC1=C(C(=O)Nc2ccccn2)N(C)S(=O)(=O)c2ccccc21` (centres undefined) the Potency [8] was “inactive”.
With `O=C(OCC(O)CO)c1ccccc1Nc1ccnc2cc(Cl)ccc12` (centres undefined) the Potency [8] was “inactive”.
With `CCOC(=O)n1ccn(C)c1=S` the Potency [8] was “inactive”.
With `NCCc1ccn[nH]1` the Potency [8] was “inactive”.
With `CC(=O)OCC(=O)NCCCOc1cccc(CN2CCCCC2)c1` the Potency [8] was “inactive”.
With `COc1cc2c(cc1OC)C(=O)C(CC1CCN(Cc3ccccc3)CC1)C2` (centres undefined) the Potency [8] was “inactive”.
With `CC(Cc1ccccc1)(NC(=O)CN)c1ccccc1` (centres undefined) the Potency [8] was “inactive”.
With `CC(=O)Nc1c(I)cc(I)c(C(=O)O)c1I` the Potency [8] was “inactive”.
For `CC1(C)O[C@@H]2C[C@H]3[C@@H]4CCC5=CC(=O)CC[C@]5(C)[C@@]4(F)[C@@H](O)C[C@]3(C)[C@]2(C(=O)CCl)O1`, the Potency [8] was “inactive”.
With `CCC(=O)c1c(O)cc(O)cc1O` the Potency [8] was “inactive”.
For `COc1cccc2c1C(=O)c1c(O)c3c(c(O)c1C2=O)C[C@@](O)(C(=O)CO)C[C@@H]3O[C@H]1C[C@H](N)[C@H](O)[C@H](C)O1`, the Potency [8] was “inactive”.
For `CCCCCCC[N+](CC)(CC)CCCCc1ccc(Cl)cc1`, the Potency [8] was “inactive”.
For `COc1cccc(CCc2ccccc2OCC(CN(C)C)OC(=O)CCC(=O)O)c1` (centres undefined), the Potency [8] was “inactive”.
For `CC(=O)Oc1ccc(C(=C2CCCCC2)c2ccc(OC(C)=O)cc2)cc1`, the Potency [8] was “inactive”.
With `O=C1OCCN1/N=C/c1ccc([N+](=O)[O-])o1` the Potency [8] was “inactive”.
In the case of `O=C(CCCN1CCC(O)(c2ccc(Br)cc2)CC1)c1ccc(F)cc1`, the Potency [8] is reported as “inactive”.
For `C/C=C(/C(=C/C)c1ccc(O)cc1)c1ccc(O)cc1`, the Potency [8] was “inactive”.
With `CCOC(=O)[C@H](CCc1ccccc1)N[C@@H](C)C(=O)N1Cc2ccccc2C[C@H]1C(=O)O` the Potency [8] was “inactive”.
For `CN=C(NC#N)NCCSCc1csc(N=C(N)N)n1`, the Potency [8] was “inactive”.
For `CN(C(=O)CN(CCO)CC(=O)N(C)C(C)(C)Cc1ccccc1)C(C)(C)Cc1ccccc1`, the Potency [8] was “inactive”.
With `CC(C)(Oc1ccc(Cl)cc1)C(=O)O` the Potency [8] was “inactive”.
With `Oc1c(I)cc(Cl)c2cccnc12` the Potency [8] was “inactive”.
For `C[C@H]1[C@H](NC(=O)/C(=N/OC(C)(C)C(=O)O)c2csc(N)n2)C(=O)N1S(=O)(=O)O` (stereo in doubt), the Potency [8] was “inactive”.
With `C[C@]12CC[C@H]3[C@@H](CCC4=CC(=O)CC[C@@]43C)[C@@H]1CC[C@@H]2C(=O)CO` the Potency [8] was “inactive”.
With `O=c1c(-c2ccccc2)c1-c1ccccc1` the Potency [8] was “inactive”.
For `COc1cc(N)c(Cl)cc1C(=O)NC1CCN(CCCOc2ccc(F)cc2)CC1OC` (centres undefined), the Potency [8] was “inactive”.
For `Cc1c(N(C)CS(=O)(=O)O)c(=O)n(-c2ccccc2)n1C`, the Potency [8] was “inactive”.
In the case of `O=c1ccc2ccccc2o1`, the Potency [8] is reported as “inactive”.
In the case of `Cc1c(C)n(Cc2ccccc2)c2ccc(C(=O)OCCN(C)C)cc12`, the Potency [8] is reported as “inactive”.
For `Oc1c(Cl)cc(Cl)cc1Sc1cc(Cl)cc(Cl)c1O`, the Potency [11] was 22.4 µM (active), the Potency [5] was 7.08 µM (active) and the outcome [12] was “inactive”. For the same molecule, the Potency [13] was 200 µM (active) and the Potency [10] was “inactive”.
For `CN1CCC[C@@H]1c1cccnc1`, the Potency [8] was “inactive”, the outcome [9] was “inactive” and the outcome [14] was “inactive”. The outcome [15] was “inactive”, the outcome [16] was “inactive” and the outcome [17] was “inactive”. For the same molecule, the outcome [18] was “inactive” and the outcome [19] was “inactive”.
In the case of `Cc1nc2n(c(=O)c1CCN1CCC(c3noc4cc(F)ccc34)CC1)CCC[C@H]2O`, the Potency [8] is reported as “inactive” and the outcome [9] is reported as “inactive”.
With `NC(CS)C(=O)O` (centres undefined) the Potency [8] was “inactive”.
For `CCCCC(CC)CN=C(N)NC(N)=NCCCCCCN=C(N)NC(N)=NCC(CC)CCCC` (centres undefined), the Potency [20] was “inactive”, the Potency [13] was 39.8 µM (active) and the Potency [6] was 29.4 µM (active). For the same molecule, the Potency [7] was 13.1 µM (active) and the Potency [10] was 3700 nM (active).
